Among the data in PubChem BioAssay (Tox21) are Potency, outcome and activity change, positive = activation values, retold here.

For assay [1], the target named is Luciferin 4-monooxygenase (Photinus pyralis) (UniProt P08659). Description: qHTS assay to identify small molecule inhibitors of firefly luciferase (AID 1224835). Also: nearly all actives have a fitted effect of over 25% in size. Also: potency is read from the fitted curve at half-maximal effect. The gist of the method: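 Quantitative HTS format; KM concentrations of both substrates. Purified P. pyralis FLuc activity quantified from luminescence images.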
Sequence of Luciferin 4-monooxygenase (Photinus pyralis) (P08659 whole entry, looked up): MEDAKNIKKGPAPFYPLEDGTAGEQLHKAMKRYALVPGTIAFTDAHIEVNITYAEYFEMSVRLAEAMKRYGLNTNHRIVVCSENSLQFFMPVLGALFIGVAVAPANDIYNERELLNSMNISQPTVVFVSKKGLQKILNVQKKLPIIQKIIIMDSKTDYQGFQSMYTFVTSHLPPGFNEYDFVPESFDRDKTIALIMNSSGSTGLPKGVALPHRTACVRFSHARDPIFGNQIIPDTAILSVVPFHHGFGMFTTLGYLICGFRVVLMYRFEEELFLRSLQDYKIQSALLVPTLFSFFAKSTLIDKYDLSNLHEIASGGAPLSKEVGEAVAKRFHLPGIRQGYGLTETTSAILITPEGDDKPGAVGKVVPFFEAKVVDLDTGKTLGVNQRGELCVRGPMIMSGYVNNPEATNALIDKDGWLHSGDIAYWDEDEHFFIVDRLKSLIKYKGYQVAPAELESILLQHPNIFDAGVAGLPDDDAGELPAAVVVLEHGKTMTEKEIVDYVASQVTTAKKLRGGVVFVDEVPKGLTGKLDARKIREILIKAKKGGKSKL
(In general: In qHTS, concentration-response curves come from the screen itself.)

Assay [2] in a line: qHTS assay to identify small molecule agonists of the constitutive androstane receptor (CAR) signaling pathway - cell viability counter screen (AID 1224836). Also: nearly all actives have a fitted effect of over 45% in size. The procedure, abridged: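 HepG2-CYP2B6-hCAR, 2500 cells/well, 4 h pre-incubation; cpd 15 conc + PK11195 0.75 uM final; 23 h, 37 C/5% CO2; CellTiter-Fluor, fluorescence.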
Assay [3] can be described thus: qHTS assay to identify small molecule antagonists of the constitutive androstane receptor (CAR) signaling pathway - cell viability counter screen (AID 1224837). Also: nearly all actives have a fitted effect of over 45% in size. The gist of the method:
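Using CellTiter-Fluor, viability is scored in HepG2 cells stably carrying hCAR and a 2.2kb CYP2B6 reporter after 23 hr compound exposure across 15 concentrations, with CITCO present at 50 nM.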

In assay [4] the target is Nuclear receptor subfamily 1 group I member 3 (Homo sapiens) (UniProt Q14994). Description: qHTS assay to identify small molecule antagonists of the constitutive androstane receptor (CAR) signaling pathway (AID 1224838).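 Also: HepG2 cells stably expressing hCAR with CYP2B6 luciferase reporter stimulated by CITCO; nearly all actives have a fitted effect of over 40% in size.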 The procedure, abridged: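 Reporter luminescence was quantified after 24 h exposure of hCAR/CYP2B6-2.2kb double-stable HepG2 cells to compounds at 15 concentrations in the presence of 50 nM CITCO final.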
Sequence of Nuclear receptor subfamily 1 group I member 3 (Homo sapiens) (Q14994 whole entry, looked up): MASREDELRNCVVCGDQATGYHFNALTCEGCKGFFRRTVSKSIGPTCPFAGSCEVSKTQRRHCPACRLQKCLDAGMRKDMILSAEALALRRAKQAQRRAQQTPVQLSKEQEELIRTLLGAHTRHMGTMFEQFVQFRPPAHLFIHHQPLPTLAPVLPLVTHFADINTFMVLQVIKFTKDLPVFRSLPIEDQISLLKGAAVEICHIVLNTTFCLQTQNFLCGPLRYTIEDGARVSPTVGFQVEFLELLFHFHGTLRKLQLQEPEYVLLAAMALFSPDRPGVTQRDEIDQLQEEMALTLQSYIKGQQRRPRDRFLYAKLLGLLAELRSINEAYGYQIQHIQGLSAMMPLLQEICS

For assay [5] the target is unchanged. Description: qHTS assay to identify small molecule agonists of the constitutive androstane receptor (CAR) signaling pathway (AID 1224839).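 Also: HepG2 cells stably carrying human CAR and a CYP2B6 luciferase reporter; nearly all actives have a fitted effect of over 15% in size.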 The procedure, abridged:
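HepG2-CYP2B6-hCAR cells, 2500/well, 4 h pre-incubation; compounds 15 conc.; PK11195 0.75 uM final; 24 h, 37 C/5% CO2; ONE-Glo luciferase read.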

Assay [6] is described as follows: qHTS assay to identify small molecule antagonists of the estrogen related receptor signaling pathway with the pleiotropic PPARgamma coactivator (PGC) from Tox21 10K library - cell viability counter screen (AID 1224840; active = well fitted cell-killing curve with a large enough effect in the repeat runs, not every such curve was filed as active; also: nearly all actives have a fitted effect of over 40% in size). The gist of the method:
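Here the PGC/ERR cells serve as a cytotoxicity control: they are exposed to compounds for 17.5 hours at 37 C, and live-cell signal is quantified using CellTiter-Fluor fluorescence.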

For assay [7], the target named is Thyrotropin receptor (Homo sapiens) (UniProt P16473). As to the kind of experiment: qHTS assay to identify small molecule agonists of the thyroid stimulating hormone receptor (TSHR) signaling pathway (AID 1224843; calls by dose curve; also: nearly all actives have a fitted effect of over 45% in size; also: potency is read from the fitted curve at half-maximal effect). The procedure, abridged:
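TSHR-expressing HEK293 cells (800 per well) were exposed to compounds for 30 min at room temperature. cAMP was then detected by HTRF competition with cAMP-d2 and anti-cAMP cryptate, read after 1 h at room temperature. Fifteen concentrations, triplicate.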

Assay [8] in a line: qHTS assay to identify small molecule agonists of the hypoxia (HIF-1) signaling pathway - cell viability counter screen (AID 1224844; calls by dose curve; also: nearly all actives have a fitted effect of over 50% in size). The gist of the method:
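Multiplexed with the HRE beta-lactamase assay, this viability read used CellTiter-Glo luminescence (30 min, RT) on HRE-bla ME-180 cells treated 17 hrs with compounds in 0.5% dialyzed FBS medium.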

Assay [9] can be described thus: qHTS assay to identify small molecule agonists of H2AX (AID 1224845; active = well fitted activation curve with a large enough effect in the signal ratio in the repeat runs, not every such curve was filed as active; the % refers to the signal ratio). The gist of the method:
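Wild-type CHO-K1 cells plated overnight, then exposed 3 hr at 37C to compounds at 15 concentrations (0.76% DMSO). Lysed, then HTRF anti-pH2AX(S139)-cryptate/anti-H2AX-d2 detection after 24 hr at room temperature; emissions 665 and 620 nm.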

The nature of assay [10]: qHTS assay to identify small molecule agonists of the hypoxia (HIF-1) signaling pathway (AID 1224846; active = well fitted activation curve with a large enough effect in the signal ratio in the repeat runs, not every such curve was filed as active; the % refers to the signal ratio). The procedure, abridged: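 Hypoxia-pathway activation was scored as increased beta-lactamase from an HRE-controlled reporter in ME-180 cells; plated at 2,000 cells per well with 0.5% dialyzed FBS, they were exposed 17 hrs to compounds and then given CCF4-AM.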
The nature of assay [11]: qHTS RealTime-Glo MT Cell Viability Assay in HepG2 cells - 24 hour (AID 1224867). Also: nearly all actives have a fitted effect of over 50% in size. The gist of the method: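 qHTS, HepG2, 600 cells/well, RealTime-Glo (NanoLuc + prosubstrate) added with cells; 5 h preincubation; DMSO compound addition; 37 C; luminescence at 0/8/16/24/32/40 h.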
A short description of assay [12]: qHTS RealTime-Glo MT Cell Viability Assay in HEK293 cells - 32 hour (AID 1224868). Also: nearly all actives have a fitted effect of over 50% in size. Also: potency is read from the fitted curve at half-maximal effect. The procedure, abridged: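 Assay medium contained NanoLuc luciferase plus cell-permeant prosubstrate, added with HEK293 cells at 600 cells/well. After 5 h at 37 C/5% CO2 compounds were added; plates stayed at 37 C for 40 h with serial luminescence reads.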
A short description of assay [13]: A CellTox Green Cytotoxicity Assay to monitor cytotoxicity in HEK293 cells - 0 hour (AID 1224869). Also: nearly all actives have a fitted effect of over 50% in size. The procedure, abridged: (§1)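 Seeding of HEK293 cells together with cytotoxicity dye preceded a 5 h incubation at 37 C/5% CO2. Test compounds in DMSO were then added and fluorescence monitored across 40 h.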
Assay [14] can be described thus: A CellTox Green Cytotoxicity Assay to monitor cytotoxicity in HEK293 cells - 40 hour (AID 1224871). Also: nearly all actives have a fitted effect of over 45% in size. The gist of the method: as §1
The nature of assay [15]: qHTS RealTime-Glo MT Cell Viability Assay in HepG2 cells - 40 hour (AID 1224870). Also: nearly all actives have a fitted effect of over 50% in size. The procedure, abridged:
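HepG2 cells mixed with RealTime-Glo MT reagents (NanoLuc plus cell-permeant prosubstrate) were seeded at 600 cells/well, incubated 5 h at 37 C/5% CO2, then pinned with compounds in DMSO; nonlytic luminescence tracked viability during 40 h treatment.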

Assay [16] can be described thus: qHTS assay to identify small molecule antagonists of the estrogen related receptor signaling pathway with the pleiotropic PPARgamma coactivator (PGC) from Tox21 10K library (AID 1224841; call rule not given here). The gist of the method:
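Each well held 2,000 PGC/ERR cells, pre-incubated six hours (37 C, 5% CO2). Test substances in DMSO were added by pin tool and left for 18 h at 37 C before luciferase detection by One-Glo.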

Assay [17] in a line: qHTS assay to identify small molecule agonists of the estrogen related receptor signaling pathway with the pleiotropic PPARgamma coactivator (PGC) from Tox21 10K library (AID 1224842). Also: nearly all actives have a fitted effect of over 15% in size. Also: potency is read from the fitted curve at half-maximal effect. The procedure, abridged: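 PGC/ERR reporter cells (NTP line) were seeded 2,000 per well, rested 6 h at 37 C/5% CO2, then pin-dosed with compounds in DMSO for 18 h at 37 C; luciferase read by One-Glo luminescence after 30 min at room temperature.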

Assay [18] in a line: qHTS assay to identify small molecule agonists of H2AX - cell viability counter screen (AID 1224847; calls by dose curve; also: top concentration of the series differs between compounds; nearly all actives have a fitted effect of over 30% in size). The procedure, abridged:
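Cells plated first: CHO-K1, 1000 per well in 10% FBS medium, incubated overnight at 37C. Then 15-point compound titration added (final DMSO 0.76%) for 3 hr. Finally CellTiter-Glo added and luminescence read.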

Assay [19] in a line: qHTS assay to identify small molecule antagonists of the estrogen related receptor (ERR) signaling pathway from Tox21 library (AID 1224848). Also: nearly all actives have a fitted effect of over 50% in size. Also: potency is read from the fitted curve at half-maximal effect. The procedure, abridged: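 Cells: ERR line, 2,000/well; 6 h preincubation 37 C/5% CO2. Cpd in DMSO via pin tool; 18 h, 37 C. ONE-Glo, 30 min RT, luminescence.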
A short description of assay [20]: qHTS assay to identify small molecule agonists of the estrogen related receptor (ERR) signaling pathway from Tox21 library (AID 1224849; calls by dose curve; also: nearly all actives have a fitted effect of over 15% in size). To be noted: ERR reporter cell line, ONE-Glo luciferase, 18 h. The procedure, abridged:
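Six hours post-seeding at 37 C/5% CO2, ERR cells receive DMSO-solubilised compounds; after 18 h at 37 C, ONE-Glo reagent is applied and luminescence recorded.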

Structures are written as SMILES. Several values for one entry are separate records, joined by “and”; a condition that tells them apart may be missing. Equal values may be shown once. Values without a mark were called inactive. Records with an inconclusive call do not appear. Activity calls are given as the source filed them. Unless noted, calls follow the shape of the dose curve; as a rule, active = well fitted curve in the direction sought with a large enough effect in the repeat runs; inconclusive = weak or mixed curves; inactive = no such curve, though single readings can be large; an effect the other way counts as inactive or inconclusive.
% is scaled to controls: 0 for no effect and ±100 for the full control effect.

Sequence of Thyrotropin receptor (Homo sapiens) (P16473 whole entry, looked up): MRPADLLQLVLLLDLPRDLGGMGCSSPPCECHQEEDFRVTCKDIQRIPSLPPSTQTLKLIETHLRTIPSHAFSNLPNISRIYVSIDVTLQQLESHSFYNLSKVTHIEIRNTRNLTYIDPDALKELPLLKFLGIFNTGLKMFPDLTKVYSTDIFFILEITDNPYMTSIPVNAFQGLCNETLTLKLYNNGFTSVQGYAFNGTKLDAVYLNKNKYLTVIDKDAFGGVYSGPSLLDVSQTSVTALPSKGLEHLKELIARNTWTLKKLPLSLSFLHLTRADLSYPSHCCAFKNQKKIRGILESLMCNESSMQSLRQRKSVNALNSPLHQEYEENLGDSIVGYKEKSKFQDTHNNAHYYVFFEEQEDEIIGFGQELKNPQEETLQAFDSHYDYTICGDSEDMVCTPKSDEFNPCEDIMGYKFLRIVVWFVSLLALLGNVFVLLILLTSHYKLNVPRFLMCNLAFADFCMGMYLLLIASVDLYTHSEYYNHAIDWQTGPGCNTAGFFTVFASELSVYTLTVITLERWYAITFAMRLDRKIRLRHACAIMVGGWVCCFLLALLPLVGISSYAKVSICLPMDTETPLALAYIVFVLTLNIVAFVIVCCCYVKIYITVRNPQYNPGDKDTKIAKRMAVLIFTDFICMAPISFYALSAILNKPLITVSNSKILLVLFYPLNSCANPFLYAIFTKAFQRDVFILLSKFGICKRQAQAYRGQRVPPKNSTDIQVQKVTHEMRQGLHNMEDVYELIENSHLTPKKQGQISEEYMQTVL

Turning to `Brc1nc2ccccc2s1`, in assay [1], the Potency is 39.8 µM (active). The Potency entry in assay [2], in assay [3], in assay [4], in assay [5], in assay [6] and in [7] was “inactive” throughout. Besides, the Potency result in assay [8], in [9], in assay [11], in assay [12], in assay [13] and in [14] was “inactive” each time. In [10], the outcome was inactive.
On to `c1ccc2ncccc2c1`, for which the Potency result in assay [1], in [2], in assay [3], in assay [4], in assay [5] and in assay [6] was “inactive” throughout. For the same compound, the Potency result in assay [7], in assay [8], in assay [9], in [11], in assay [12] and in assay [13] was “inactive” each time. For the same compound, the Potency entry in assay [15] and in assay [14] was “inactive” each time. In addition, the compound was classed as inactive in [10].
Regarding `CC1(C)OC(=O)NC1=O`, the Potency result in assay [1], in [2], in assay [3], in [4], in assay [5] and in assay [6] was “inactive” in each case. Besides, the Potency result in assay [16], in assay [17], in assay [7], in [8], in assay [9] and in assay [18] was “inactive” each time. The Potency entry in assay [19], in assay [11], in [12], in assay [13], in assay [15] and in assay [14] was “inactive” each time. The activity change, positive = activation in assay [20] (at 42.5 µM (top of the series)) was 3.88%; in assay [20] (at 92.4 µM (top of the series)), 4.19%.
As for `CNC[C@H](O)c1ccc(O)c(O)c1`, the Potency result in assay [1], in assay [2], in assay [3], in assay [4], in assay [5] and in assay [6] was “inactive” throughout. The Potency result in [16], in [8], in [18], in assay [19], in assay [11] and in assay [12] was “inactive” in each case. Also, the Potency result in assay [13], in assay [15] and in assay [14] was “inactive” throughout. Moreover, the Potency in [17] was 1.54 µM (active) and 1.16 µM (active); in assay [7] it was 770 nM (active) and 2.31 µM (active). In addition, the activity change, positive = activation in [20] (at 19 µM (top of the series)) is 16.5%; in assay [20] (at 92.4 µM (top of the series)), -7.74%.
In the case of `CC1(C)NC(=O)N(c2ccc([N+](=O)[O-])c(C(F)(F)F)c2)C1=O`, the Potency entry in assay [1], in assay [2], in assay [3], in assay [4], in assay [5] and in assay [6] was “inactive” in each case. Also, the Potency entry in [16], in assay [17], in assay [7], in [8], in [9] and in [11] was “inactive” each time. Moreover, the Potency result in [13], in assay [15] and in assay [14] was “inactive” each time. Moreover, the Potency in [19] is 17.2 µM (active) and 11.9 µM (active); in assay [12], 24.5 µM (active). The activity change, positive = activation in assay [20] (at 42.5 µM (top of the series)) was -39.2%; in [20] (at 92.4 µM (top of the series)), -43.1%.
For the compound `C=CC(=O)OCCCC`, the Potency result in assay [1], in assay [2], in assay [3], in assay [4], in assay [5] and in assay [6] was “inactive” each time. Further, the Potency entry in [16], in assay [17], in [7], in [8], in [9] and in assay [19] was “inactive” in each case. The Potency result in assay [11], in assay [12], in assay [13], in [15] and in [14] was “inactive” in each case. In assay [10], the compound was called inactive. Besides, the activity change, positive = activation in [20] (at 92.4 µM (top of the series)) is 7.41% and 1.06%.
As for `OC[C@H]1O[C@@H]2O[C@H]3[C@H](O)[C@@H](O)[C@@H](O[C@H]4[C@H](O)[C@@H](O)[C@@H](O[C@H]5[C@H](O)[C@@H](O)[C@@H](O[C@H]6[C@H](O)[C@@H](O)[C@@H](O[C@H]7[C@H](O)[C@@H](O)[C@@H](O[C@H]1[C@H](O)[C@H]2O)O[C@@H]7CO)O[C@@H]6CO)O[C@@H]5CO)O[C@@H]4CO)O[C@@H]3CO`, the Potency result in [1], in assay [2], in [3], in assay [4], in assay [5] and in assay [6] was “inactive” in each case. Moreover, the Potency entry in [7], in assay [8], in [9], in assay [18], in assay [11] and in assay [12] was “inactive” throughout. For the same compound, the Potency entry in assay [13], in assay [15] and in assay [14] was “inactive” throughout. Moreover, the compound was classed as inactive in [10].
